In PubChem BioAssay (NCI):
About 83,000 compounds went through this panel and 20% of them were active in at least one assay; those are over-represented in the sample as a whole.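 The test compound was applied at a single concentration to cells in 96-well plates for 48 hours, and percent growth was recorded.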 Calls of active or inactive are those of the source. How the source made its calls: active means growth percent below 10; inactive means the rest.

test system: SN12C renal; assay: NCI-60 one-dose screen, 48 h (100 = growth as untreated, 0 = no growth, -100 = all killed); settings: 10 µM unless noted

SMILES	growth
COCCn1cc(-c2csc(-c3c[nH]c4ccccc34)n2)c2cccnc21	64.3% (inactive)
CCN(CC)c1ccc(-c2cc(-c3cc(OC)c(OC)c(OC)c3)nc(N3CCC(O)CC3)c2C#N)cc1	13.5% (inactive)
CN1C(=O)/C(=C/c2ccc(C(=O)Nc3ncc(Cc4cccc(C(F)(F)F)c4)s3)cc2)SC1=S	73.4% (inactive)
Nc1ncnc2c1N=C(c1ccc(Cl)cc1)CC(c1cccc(Nc3ccnc4cc(Cl)ccc34)c1)N2 (centres undefined)	67.1% (inactive)
COCCn1cc(-c2nc(-c3cc4cccnc4n3C)cs2)c2ccccc21	59.1% (inactive)
COC(=O)[C@]1(C)CCC[C@]2(C)[C@H]3C[C@@H]4[C@H]5[C@@H]6CC/C(=N\OCC/C(N)=N/O)[C@H]5[C@@]3(CC[C@H]21)CC4(C(C)C)O6	63.4% (inactive)
Cc1cccc(-c2nc(C(C)C)sc2-c2ccnc(NCCCNS(=O)(=O)c3ccc(Cl)cc3)c2)c1	73% (inactive)
O=C(/C=C/C12c3ccccc3C(c3ccccc31)C1C(=O)NC(=O)C12)c1ccc(Cl)cc1Cl (centres undefined)	9.38% (active)
CC(C)(C)CC(C)(C)Nc1c(-c2c(O)c3ccccc3oc2=O)nc2sc3ccccc3n12	51% (inactive)
CN(C)CCC(CCN(C)C)(C(=O)O)c1ccccc1	98.4% (inactive)
Cn1c(=O)[nH]c(=O)c2nc3c(nc21)-c1ccccc1C3=O	96.6% (inactive)
C=C(c1ccc(C(=O)O)c(F)c1)c1cc2c(cc1C)C(C)(C)CCC2(C)C	85.4% (inactive)
C=C1C(=O)O[C@H]2[C@H]1CC/C(COC(=O)C(=O)c1c[nH]c3ccc(Cl)cc13)=C\CC[C@@]1(C)O[C@@H]21	-86.8% (active)
N#Cc1c(-c2ccc(Br)cc2)nc2c(N=Nc3ccc(S(N)(=O)=O)cc3)c(N)nn2c1N	45.6% (inactive)
CCN(CC)CCN1C(=O)c2c(c3c4ccccc4[nH]c3c3ccc4ccccc4c23)C1=O	-89.2% (active)
O=C(/C=C/c1ccccc1)N(C1CCCCC1)C1CCCCC1	97.3% (inactive)
CC1(C)CC[C@]2(CO)CC[C@]3(C)[C@](O)([C@H](O)C[C@@H]4[C@@]5(C)CCCNC(C)(C)[C@@H]5CC[C@]43C)[C@@H]2C1	90% (inactive)

SMILES	growth
Nc1nc(N(Cc2ccccc2)c2ccccc2)c2cn[nH]c2n1	85.8% (inactive)
CN1CC(c2ccc(Br)cc2)C(C(=O)c2ccc(Br)cc2)C12C(=O)Nc1ccccc12 (centres undefined)	70% (inactive)
Nc1nc(C(=O)N/N=C/c2ccc(F)cc2)nn1-c1ccc(S(N)(=O)=O)cc1	93.8% (inactive)
COc1ccc(-c2nc(SCC(=O)Nc3nc4ccc(C)cc4s3)[nH]c(=O)c2C#N)cc1OC	95.9% (inactive)
CNC(=O)NCC1OC(n2cnc3c(NC(=O)Nc4ccccc4)ncnc32)C2OC(=O)CC12 (centres undefined)	113% (inactive)
COc1ccc(NC(=O)c2ccc(Nc3ncnc4c3cnn4-c3cccc(F)c3)cc2)cc1	95.7% (inactive)
CC(C)NS(=O)(=O)/N=C1\NC(=O)NC1=C(Cl)Cl	94.8% (inactive)
Cc1ccc2cnc(N)c(C#Cc3cc(C(=O)Nc4ccc(CN5CCN(C)CC5)c(C(F)(F)F)c4)cnc3C)c2c1	2.6% (active)
Cc1nn(-c2ccc([N+](=O)[O-])cc2)c2ncnc(N/N=C/c3ccccc3O)c12	6.16% (active)
CC(C)(C)OC(=O)CN1CCc2c(sc3ncnc(N4CCN(c5ccc(F)cc5)CC4)c23)C1	91.6% (inactive)
COC(=O)[C@@]1(C)CC[C@]2(C)CC[C@]3(C)C4=CC=C5C(=CC(=O)C(O)=C5C)[C@]4(C)[C@@H](O)C[C@@]3(C)[C@@H]2C1	9.92% (active)
Cc1cc(Cl)nc(N2CCN(CCNc3ccnc4cc(Cl)ccc34)CC2)n1	71.2% (inactive)
Cc1ccc(C)c2c1sc1nc(N3CCOCC3)c(C#N)c(=O)n12	104% (inactive)
COc1ccc2c(c1)CC[C@@H]1[C@@H]2CC[C@]2(C)c3c(cc(C#N)c4c3sc3ccccc34)C[C@@H]12	104% (inactive)
C=C1C(=O)O[C@H]2[C@H]1CC/C(COC(=O)NCc1ccc(Cn3c(=O)sn(-c4ccc(I)cc4)c3=O)cc1)=C\CC[C@@]1(C)O[C@@H]21	79.1% (inactive)
O=C(O)CC(C(=O)O)/C(=C\c1ccccc1)c1ccccc1 (centres undefined)	104% (inactive)
CCN(CC)CCOc1ccc(Nc2ncc3cc(-c4c(Cl)cccc4Cl)c(=O)n(CCOC)c3n2)cc1	10.5% (inactive)
